Test results as given in PubChem BioAssay (Tox21).
Inconclusive results are not listed. Calls of active or inactive are those of the source. Unless noted, calls follow the shape of the dose curve; as a rule, active = well fitted curve in the direction sought with a large enough effect in the repeat runs; inconclusive = weak or mixed curves; inactive = no such curve, though single readings can be large; an effect the other way counts as inactive or inconclusive.

How the values were obtained:
[1] = qHTS assay for small molecules that induce genotoxicity in human embryonic kidney cells expressing luciferase-tagged ATAD5 (AID 651632); conditions: HEK293T ATAD5-luciferase induction, 16 h; series mostly up to 83.3 µM; also: nearly all actives have a fitted effect of over 15% in size; also: potency is read from the fitted curve at half-maximal effect
Procedure, shortened: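 ATAD5-luc HEK293T, 2,000 cells/well; cpd or DMSO pin-transferred; 16 hr, 37C/5% CO2; Amplite 30 min RT; luminescence.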

[2] = qHTS assay for small molecule agonists of the p53 signaling pathway - cell viability (AID 651633; calls by dose curve; also: nearly all actives have a fitted effect of over 30% in size); conditions: p53RE-bla HCT-116 viability, ATP luminescence, 16 h; series mostly up to 83.3 µM
Procedure, shortened: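 Viability counter-read: CellTiter-Glo luminescence (30 min, room temperature) in the same p53RE-bla plates. These plates had been exposed to compounds for 16 h at 37 C.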

[3] = qHTS assay for small molecules that induce genotoxicity in human embryonic kidney cells expressing luciferase-tagged ATAD5 - cell viability (AID 651634; calls by dose curve; also: nearly all actives have a fitted effect of over 25% in size); conditions: HEK293T ATAD5-luc cells viability, CellTiter-Fluor, 15.5 h; series mostly up to 83.3 µM
Procedure, shortened: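 Fluorescence from CellTiter-Fluor, reporting protease activity within live cells, served as the viability read-out. HEK293T cells carrying luciferase-tagged ATAD5 had been treated with compound for 15.5 hr at 37C.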

[4] = qHTS assay for small molecule disruptors of the mitochondrial membrane potential - cell viability (AID 720634; calls by dose curve;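 also: human HepG2 liver cancer cells; nearly all actives have a fitted effect of over 20% in size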); conditions: HepG2 viability, ATP luminescence (CellTiter-Glo), 1 h; series mostly up to 83.2 µM
Procedure, shortened: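 Cells: HepG2, 2,000/well, attached overnight. Compound 1 hr, 37 C/5% CO2. +m-MPI dye, +CellTiter-Glo 30 min RT. Readout: luminescence (ATP).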

[5] = qHTS assay for small molecule disruptors of the mitochondrial membrane potential (AID 720635); conditions: HepG2 mitochondrial membrane potential, Mito-MPS dye ratio; series mostly up to 83.2 µM
Procedure, shortened: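 Mitochondrial membrane potential tracked with Mito-MPS dye, red aggregates (ex 540/em 590 nm) against green monomers (ex 490/em 535 nm). Compound treatment 1 hr at 37C, dye 30 min in HepG2.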

[6] = qHTS assay to test for compound auto fluorescence at 590 nm (red) in HepG2 cells (AID 720674); conditions: HepG2 autofluorescence, red 540/590 nm, 1 h; series mostly up to 91.3 µM
Procedure, shortened: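 We screened compounds on adherent HepG2 cells, incubating them for an hour at 37 C in 5% CO2 before reading emission at 590 nm under 540 nm excitation; values reflect equivalence to Rose Bengal sodium fluorescence.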

[7] = qHTS assay to test for compound auto fluorescence at 535 nm (green) in HepG2 cells (AID 720675); conditions: green autofluorescence 485/535 nm, 1 h; series mostly up to 91.3 µM
[8] = qHTS assay to test for compound auto fluorescence at 460 nm (blue) in HEK293 cells (AID 720678); conditions: blue autofluorescence 405/460 nm; series mostly up to 91.3 µM
Procedure, shortened: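 Triamterene serves as the blue fluorophore standard. Compound signal at 405/460 nm is read in HEK293 wells (2,000 cells, 10% dialyzed FBS) after overnight treatment at 37C.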

[9] = qHTS assay to test for compound auto fluorescence at 590 nm (red) in HEK293 cells (AID 720679); conditions: red autofluorescence 540/590 nm; series mostly up to 91.3 µM
Procedure, shortened: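 We plated HEK293 cells in 10% dialyzed FBS medium, let them adhere for 4-5 hr, then added 23 nL compound. Overnight at 37C and 5% CO2 preceded fluorescence measurement at 540/590nm.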

[10] = qHTS assay to test for compound auto fluorescence at 535 nm (green) in HEK293 cells (AID 720680); conditions: green autofluorescence 485/535 nm; series mostly up to 91.3 µM
[11] = qHTS assay to test for compound auto fluorescence at 535 nm (green) in HEK293 cell free culture (AID 720682); conditions: cell-free medium, green autofluorescence 485/535 nm, stronger effect = higher value; series mostly up to 91.3 µM
Procedure, shortened: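 Using fluorescein as calibrant, autofluorescence was quantified at 485/535 nm in cell-free DMEM containing 10% FBS after pintool addition of compound or vehicle.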

[12] = qHTS assay to test for compound auto fluorescence at 590 nm (red) in HEK293 cell free culture (AID 720683); conditions: cell-free medium autofluorescence, Ex540/Em590 red; series mostly up to 91.3 µM
Procedure, shortened: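 Red-channel autofluorescence of compounds in culture medium (DMEM, 10% FBS), no cells, measured at 540/590 nm. Rose Bengal sodium is the reference fluorophore for equivalence.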

[13] = qHTS assay to test for compound auto fluorescence at 590 nm (red) in HepG2 cell free culture (AID 720684); conditions: cell-free medium autofluorescence, red 540/590 nm; series mostly up to 91.3 µM
Procedure, shortened: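 Plate contents were MEM with 10% FBS plus test compound or DMSO, no cells. Fluorescence was recorded with 540 nm excitation and 590 nm emission.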

[14] = qHTS assay to test for compound auto fluorescence at 460 nm (blue) in HepG2 cell free culture (AID 720685); conditions: Cell-free culture medium, blue autofluorescence 405/460 nm; series mostly up to 91.3 µM
Procedure, shortened: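 Compound (23 nL) or DMSO pinned into cell-free MEM with 10% FBS; blue fluorescence read at 405/460 nm excitation/emission, expressed as auto-fluorescence equivalency to triamterene.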

[15] = qHTS assay to test for compound auto fluorescence at 460 nm (blue) in HepG2 cells (AID 720687); conditions: autofluorescence 405/460 nm, 1 h; series mostly up to 91.3 µM
Procedure, shortened: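 Blue-channel autofluorescence (Ex/Em 405/460 nm, triamterene-equivalent) was measured after 1 hr compound exposure at 37 C, 5% CO2. Cells were HepG2, plated overnight at 37 C in MEM plus 10% FBS.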

[16] = target: Glucocorticoid receptor (Homo sapiens) (UniProt P04150); experiment: qHTS assay to identify small molecule agonists of the glucocorticoid receptor (GR) signaling pathway (AID 720691; active = well fitted activation curve with a large enough effect in the signal ratio in the repeat runs, not every such curve was filed as active; the % refers to the signal ratio; also: potency is read from the fitted curve at half-maximal effect); conditions: GR-bla HeLa, beta-lactamase reporter ratio, 18 h; series mostly up to 62.4 µM
Sequence of Glucocorticoid receptor (Homo sapiens) (P04150 whole entry, looked up): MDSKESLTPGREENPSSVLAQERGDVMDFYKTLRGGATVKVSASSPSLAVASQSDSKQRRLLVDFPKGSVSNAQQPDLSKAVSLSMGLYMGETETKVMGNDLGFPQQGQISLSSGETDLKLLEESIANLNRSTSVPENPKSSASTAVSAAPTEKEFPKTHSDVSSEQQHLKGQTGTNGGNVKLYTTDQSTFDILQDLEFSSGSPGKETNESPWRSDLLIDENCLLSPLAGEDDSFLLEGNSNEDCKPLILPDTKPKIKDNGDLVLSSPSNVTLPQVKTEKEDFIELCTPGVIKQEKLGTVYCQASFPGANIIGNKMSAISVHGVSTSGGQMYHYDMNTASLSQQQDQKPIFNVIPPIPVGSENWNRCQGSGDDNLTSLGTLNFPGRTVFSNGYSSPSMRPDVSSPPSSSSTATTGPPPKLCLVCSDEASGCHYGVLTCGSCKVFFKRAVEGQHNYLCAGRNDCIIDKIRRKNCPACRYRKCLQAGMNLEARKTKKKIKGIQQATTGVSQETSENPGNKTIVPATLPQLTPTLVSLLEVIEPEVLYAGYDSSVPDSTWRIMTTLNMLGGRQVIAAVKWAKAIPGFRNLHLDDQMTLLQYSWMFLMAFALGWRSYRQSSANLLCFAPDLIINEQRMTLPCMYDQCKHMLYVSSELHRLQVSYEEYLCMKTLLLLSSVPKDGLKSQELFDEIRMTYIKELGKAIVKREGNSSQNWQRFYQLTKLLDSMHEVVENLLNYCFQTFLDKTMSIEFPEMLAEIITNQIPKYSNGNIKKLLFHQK
Procedure, shortened: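 Fluorescence intensity from LiveBLAzer B/G FRET substrate (2 h, room temperature) reports beta-lactamase expression driven by the glucocorticoid response element in GR-bla HeLa cells after 18 h compound exposure at 37 C.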

[17] = target: Glucocorticoid receptor (Homo sapiens) (UniProt P04150); experiment: qHTS assay to identify small molecule antagonists of the glucocorticoid receptor (GR) signaling pathway (AID 720692; active = well fitted inhibition curve with a large enough effect in the signal ratio in the repeat runs, not every such curve was filed as active; the % refers to the signal ratio); conditions: GR-bla HeLa, beta-lactamase FRET ratio, dexamethasone-stimulated, 18 h; series mostly up to 58.5 µM
Procedure, shortened: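 HeLa GR-bla cells; cmpd + dex 5 nM final, 18 h 37 C; LiveBLAzer B/G FRET substrate 2 h RT; fluorescence intensity read. Antagonist mode, qHTS.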

[18] = qHTS assay to test for compound auto fluorescence at 535 nm (green) in HepG2 cell free culture (AID 720686); conditions: Cell-free medium, green autofluorescence 485/535 nm; series mostly up to 91.3 µM
[19] = qHTS assay to test for compound auto fluorescence at 460 nm (blue) in HEK293 cell free culture (AID 720681); conditions: cell-free medium, autofluorescence 405/460 nm (blue); series mostly up to 91.3 µM
Procedure, shortened: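 Blue fluorescence (Ex 405/Em 460 nm, triamterene-equivalent) was read immediately after pin transfer of compound or DMSO into medium (DMEM, 10% FBS) without cells.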

[20] = qHTS assay for small molecule agonists of the p53 signaling pathway (AID 651631; calls by dose curve; also: nearly all actives have a fitted effect of over 15% in size); conditions: HCT-116 p53RE-bla reporter, beta-lactamase FRET ratio, 16 h; series mostly up to 73.3 µM
Procedure, shortened: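 Stably transfected HCT-116 cells (beta-lactamase behind p53 response elements) get compounds after a 5 h settling period; 16 h later at 37 °C, FRET substrate is loaded and fluorescence read after 2 h.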

Measured: Potency

CCCC[N+](C)(CCCC)CCCC
not listed: [18] | [19] | [20]
inactive: all other assays above

CCOC(=O)OC(C)OC1=C(C(=O)Nc2ccccn2)N(C)S(=O)(=O)c2ccccc21 (stereo not given)
active: [1] 3.35 µM | [16] 5.35 µM
not listed: [5] | [17] | [19] | [20]
inactive: all other assays above

N[C@@H](CCC(=O)O)C(=O)O
not listed: [5] | [20]
inactive: all other assays above

O=S(=O)(O)c1cccc(S(=O)(=O)O)c1
not listed: [5] | [16] | [17] | [18] | [20]
inactive: all other assays above

COc1ccccc1OCC1CNC(=O)O1 (stereo not given)
not listed: [16] | [17] | [18] | [20]
inactive: all other assays above

CN1CCN(c2cc3c(nn2)Oc2ccccc2N3C)CC1
not listed: [1] | [3] | [11] | [16] | [17]
inactive: all other assays above

NC(CCC(=O)O)C(=O)O (stereo not given)
not listed: [13] | [20]
inactive: all other assays above
